PubChem BioAssay AID2240 (Broad Institute, 2010)
The whole screen tested about 37,000 compounds, of which about 100 (0.27%) were called active. The sample holds actives, similar compounds and a random draw of the others, so the mix is not that of the screen. Unmarked numbers belong to inactive results. Cut-off read from the data, not from the text of the source: active = inhibition above about 85%; inconclusive = no clear call, values can overlap the other calls; inactive = below about 68%.

test: blocks MITF activity, primary screen, MITF inhibitor project, cell-based, luminescence (AID 2240); conditions: TRPM1 promoter luciferase, 24 h, active compounds read high, concentration not given here;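 note: human melanocyte line stably carrying TRPM1 promoter luciferase reporter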

Compound	inhibition [%]
C[C@@H]1CN([C@@H](C)CO)C(=O)c2cc(NC(=O)Nc3cccc4ccccc34)ccc2O[C@H]1CN(C)Cc1ccc(Cl)c(Cl)c1	18.2
Cc1ccc2oc3c(c(=O)c2c1)C(c1ccc([N+](=O)[O-])cc1)N(CCCN1CCOCC1)C3=O (configuration not stated)	-26.1
O=C(NCCCn1ccnc1)c1cc2c(s1)CCCC2	1.51
C[C@H](CO)N1C[C@H](C)[C@@H](CN(C)Cc2ccc(C(F)(F)F)cc2)Oc2ccc(NC(=O)CCN3CCOCC3)cc2C1=O	-9.07
Cc1ccc(-c2nnc(SCC(=O)Nc3ccccc3OC(F)F)o2)cc1	-24.6
Cn1c(SCc2nc3ccccc3c(=O)[nH]2)nnc1-c1cc2ccccc2o1	17.4
COc1ccc(CN(C)C[C@@H]2Oc3ccc(NC(=O)Nc4ccc(OC)cc4)cc3C(=O)N([C@H](C)CO)C[C@H]2C)cc1	-5.96
COc1ccc(S(=O)(=O)Nc2cccc3c2O[C@H](CN(C)C(=O)Nc2cccc4ccccc24)[C@H](C)CN([C@@H](C)CO)C3=O)cc1	4.99
C[C@@H]1CN([C@H](C)CO)C(=O)c2cc(NC(=O)NC3CCCCC3)ccc2O[C@@H]1CN(C)S(C)(=O)=O	1.34
CNC[C@H]1Oc2ccc(NC(=O)CCC(F)(F)F)cc2C(=O)N([C@@H](C)CO)C[C@H]1C	-6.95
O=S(=O)(c1ccccc1)c1nc(-c2ccccc2F)oc1NCc1cccnc1	-15.8
CN(C)c1ccc(NC(=O)CN(C)S(=O)(=O)c2ccc(Br)cc2)cc1	-8.87
CCSC1=C(C#N)C(=O)NCS1	-7.65
CN(CC(=O)Nc1ccc(Br)cc1)S(=O)(=O)c1ccc2ccccc2c1	11
C[C@@H]1CCCCO[C@@H](CN(C)C)[C@@H](C)CN([C@H](C)CO)C(=O)c2cc(N(C)C)ccc2O1	5.75
C[C@H]1CN([C@@H](C)CO)C(=O)c2cc(NS(C)(=O)=O)ccc2O[C@@H]1CN(C)S(=O)(=O)c1ccc(Cl)cc1	-7.11
C=CCn1c2ccccc2c2nnc(SCC(=O)N3c4ccccc4Sc4ccccc43)nc21	27.5
COC(=O)c1c(C)c(=O)[nH]c2ccccc12	11.2
COc1ccc(NC(=O)Nc2ccc3c(c2)CC(=O)N([C@@H](C)CO)C[C@H](C)[C@@H](CN(C)CC2CCCCC2)O3)cc1	-0.386
Cc1ccc(NC(=O)C(C)N(c2ccc(Cl)cc2)S(C)(=O)=O)c(C)c1 (configuration not stated)	-5.76
CCN(c1ccccc1)S(=O)(=O)c1ccc(C)cc1	12.9
C[C@H](CO)N1C[C@H](C)[C@H](CN(C)C(=O)Nc2ccccc2)Oc2ccc(NC(=O)C3CC3)cc2CC1=O	-0.845
C/C=C(\C)C(=O)OC(/C=C/C(O)C(C)O)C1C=CC(=O)O1 (configuration not stated)	-20

Compound	inhibition [%]
Cc1cccc(NC(=O)CSc2nc3c(cc2C#N)CCCCC3)c1	0.0416
C[C@H](CO)N1C[C@H](C)[C@H](CN(C)Cc2ccc(-c3ccccc3)cc2)Oc2ccc(NS(=O)(=O)c3ccccc3)cc2C1=O	0.813
C[C@H](CO)N1C[C@H](C)[C@@H](CN(C)Cc2ccc(C(F)(F)F)cc2)Oc2c(NC(=O)NC3CCCCC3)cccc2C1=O	15.8
Cc1noc(C)c1NC(=O)N(C)C[C@@H]1Oc2ccc(NC(=O)C3CC3)cc2C(=O)N([C@H](C)CO)C[C@@H]1C	-4.76
C[C@H](CO)N1C[C@H](C)[C@H](CN(C)S(=O)(=O)c2cn(C)cn2)Oc2c(NC(=O)c3ccc(-c4nccs4)cc3)cccc2C1=O	-4.22
CC1(C)Cc2c(sc3ncn4nc(COc5ccc(Cl)cc5)nc4c23)C(C)(C)N1	6.06
C[C@H](CO)N1C[C@H](C)[C@@H](CN(C)S(=O)(=O)c2cn(C)cn2)Oc2c(NC(=O)C3CC3)cccc2C1=O	-3.68
COc1ccc(CN(C)C[C@H]2Oc3ccc(NC(=O)CCN4CCOCC4)cc3C(=O)N([C@@H](C)CO)C[C@H]2C)cc1	9.34
Cc1cc([N+](=O)[O-])nn1CC(=O)NC(C)C	8.94
Cc1noc(C)c1S(=O)(=O)N(C)C[C@H]1Oc2ccc(NC(=O)CCN3CCOCC3)cc2CC(=O)N([C@H](C)CO)C[C@H]1C	10.6
CC(=O)Nc1ccc(NC(=O)CN(c2ccc(I)cc2)S(C)(=O)=O)cc1	-73.1
O=C(CSc1nnc2c(n1)[nH]c1ccccc12)Nc1cccc(C(F)(F)F)c1	63.8
Cc1ccc(S(=O)(=O)N(C)C[C@H]2Oc3c(NS(=O)(=O)c4cccs4)cccc3C(=O)N([C@@H](C)CO)C[C@@H]2C)cc1	0.709
C[C@@H]1CN([C@@H](C)CO)C(=O)c2cccc(NC(=O)Nc3ccccc3)c2O[C@H]1CN(C)Cc1ccccc1	41.2
CCCC1CCC(c2ccc(OC(=O)c3ccco3)cc2)CC1 (configuration not stated)	-3.57
COc1cc(CO)cc(Cl)c1OCc1cccc([N+](=O)[O-])c1	-30.9
COc1ccc(S(=O)(=O)Nc2ccc3c(c2)C(=O)N([C@@H](C)CO)C[C@@H](C)[C@@H](CN(C)S(C)(=O)=O)O3)cc1	2.87
C[C@H](CO)N1C[C@H](C)[C@H](CN(C)Cc2ccncc2)Oc2ccc(NS(=O)(=O)c3ccc(F)cc3)cc2CC1=O	-14.1
COc1ccc(NC(=O)Nc2cccc3c2O[C@@H](CN(C)S(=O)(=O)c2ccc(C)cc2)[C@H](C)CN([C@@H](C)CO)C3=O)cc1	-6.48
O=C(CCCN1C(=O)c2ccccc2C1=O)Nc1cccc2c1CCCC2	-8.57
Oc1ccc(CN2CCCC2)c2cccnc12	40.6
O=C1Cc2ccc(F)cc2CC1C1=Cc2ccc(F)cc2CC1 (configuration not stated)	5.98
C[C@H]1CN([C@@H](C)CO)C(=O)Cc2cc(NS(=O)(=O)c3ccc(Cl)cc3)ccc2O[C@H]1CN(C)S(C)(=O)=O	0.52

Compound	inhibition [%]
C[C@@H]1CN([C@@H](C)CO)C(=O)c2cc(NC(=O)C3CCCCC3)ccc2O[C@@H]1CN(C)Cc1ccc(C(=O)O)cc1	1.31
C[C@H]1CN([C@@H](C)CO)C(=O)Cc2cc(NC(=O)Cc3ccccc3)ccc2O[C@@H]1CN(C)S(=O)(=O)c1ccc(Cl)cc1	12.5
O=C(NCc1ccco1)c1cc(-c2cccnc2)nc2ccc(Cl)cc12	-14.7
O=[N+]([O-])c1ccccc1-c1ccc(CN2CCN3CCCC3C2C2CCCCC2)o1 (configuration not stated)	-7.52
Cc1nn(-c2ccccc2)c(CC(C)(C)C(=O)O)c1C(=O)O	-5.62
C[C@H](CO)N1C[C@H](C)[C@H](CN(C)C(=O)Nc2ccc(C(F)(F)F)cc2)Oc2ccc(NC(=O)Nc3ccccc3)cc2C1=O	43
O=C(CCn1nc(-c2ccc(Cl)cc2)c2ccccc2c1=O)Nc1cccc(C(F)(F)F)c1	4.42
CN(CC(=O)Nc1ccc(F)cc1)S(=O)(=O)c1ccccc1	-37.2
C[C@@H]1CN([C@H](C)CO)C(=O)c2cc(NS(=O)(=O)c3cn(C)cn3)ccc2O[C@H]1CN(C)S(=O)(=O)c1ccc(Cl)cc1	-0.174
CCOC(=O)Cc1csc(NC(=O)c2sc3cccc(F)c3c2Cl)n1	57.6
O=C(Oc1ccc(Br)cc1)c1ccco1	16.8
O=C(CSc1nccc(=O)[nH]1)Nc1cccc(Br)c1	-6.51
C[C@@H]1CN([C@H](C)CO)C(=O)Cc2cc(NC(=O)NC3CCCCC3)ccc2O[C@H]1CN(C)S(=O)(=O)c1ccc(Cl)cc1	-10.5
CC(C)(O)C(O)COc1c2occc2cc2ccc(=O)oc12 (configuration not stated)	-25
COc1ccc(NC(=O)Nc2cccc3c2O[C@@H](CN(C)S(=O)(=O)c2cn(C)cn2)[C@H](C)CN([C@@H](C)CO)C3=O)cc1	-11.4
C[C@@H]1CN([C@@H](C)CO)C(=O)c2cc(NC(=O)Nc3ccc(C(F)(F)F)cc3)ccc2O[C@@H]1CN(C)Cc1ccncc1	0.516
O=C(CN1CCOCC1)Nc1ccc(NC(=O)CN2CCOCC2)c(Cl)c1	-25.8
O=C(O)CCCC=C(c1ccccc1)c1ccccc1	12.2
COc1ccc(S(=O)(=O)N(C)C[C@H]2Oc3ccc(NC(=O)C4CC4)cc3CC(=O)N([C@@H](C)CO)C[C@@H]2C)cc1	-12.4
COc1ccc(NC(=O)N(C)C[C@H]2Oc3c(NC(=O)C4CC4)cccc3C(=O)N([C@@H](C)CO)C[C@@H]2C)cc1	0.647
C[C@H]1CN([C@@H](C)CO)C(=O)Cc2cc(NC(=O)NC3CCCCC3)ccc2O[C@H]1CN(C)S(=O)(=O)c1cccs1	6.16
